Where “and” joins values, the source holds several entries; their conditions need not be identical. Equal values may be shown once. This is part of a sample that, as a whole, favours compounds with a hit. Of some 79,000 tested, about 15% had one in any assay. Where a structure was tested more than once in an assay, its records may differ in their call. Calls of active or inactive are those of the source. Rule as the data show it: active = growth inhibition above about 70%; inactive = the rest.
Test: NCI Yeast Anticancer Drug Screen. Data for the cln2 rad14 strain (AID 165);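 also: 0% = growth equal to vehicle treated cultures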
Details: S. cerevisiae cln2 rad14 strain, stronger effect = higher value
Description: Growth inhibition of yeast strains with defined genetic alterations is measured as a screen for potential anti-cancer activity. Selected strains with alterations in DNA damage repair or cell cycle control were exposed to compounds and growth inhibition was measured relative to vehicle treated controls. The strain used in this assay is cln2 rad14

[1] = at 5.0 µM (retest, dose inferred, filed as 0.5)
[2] = at 50.0 µM (retest, dose inferred, filed as 5.0)

Structure (SMILES)	growth inhibition [1]	growth inhibition [2]	growth inhibition (at 50.0 µM)
CS(=O)(=O)OCCN(CCOS(C)(=O)=O)c1ccc(C=Nc2ccc(-c3csc(Cc4ccccc4)n3)cc2)c(Cl)c1	7% (inactive)	85% (active)	77% (active)
O=C1C(=Cc2c[nH]c3ccccc23)C(=O)c2ccccc21	6% (inactive)	83% (active)	2.15% (inactive) and 32.4% (inactive)
O=C(CCN1CCN2c3ccccc3CCC2C1)c1ccc(F)cc1 (configuration not stated)	65% (inactive) and -5% (inactive)	64% (inactive) and 98% (active)	93.5% (active) and 22.4% (inactive)
CC1=C(C(=O)Nc2c(C)cccc2C)C(c2ccc3c(c2)OCO3)C(C(=O)Nc2c(C)cccc2C)=C(C)N1	16% (inactive)	16% (inactive)	79.5% (active)
c1cc2c3c(c1)ccc1cccc(c13)COC2	-42% (inactive) and 4% (inactive)	-7% (inactive) and 27% (inactive)	69.2% (inactive) and 96.5% (active)
COc1ccc(Cc2ccc(O)cc2)cc1	42% (inactive)	8% (inactive)	-20.9% (inactive)
COc1cc2c3c(c1)SCCC(=O)N3CCN2	-4% (inactive)	-4% (inactive)	80.4% (active)
C=C1C(=O)N2c3ccccc3C(C)(C)C2(S)C(=O)N1C (configuration not stated)	-9% (inactive)	40% (inactive)	63.9% (inactive)
Cc1[nH]c2ccccc2c1C1Cc2ccccc2N1 (configuration not stated)	10% (inactive) and 16% (inactive)	6% (inactive) and 29% (inactive)	47.4% (inactive) and 67.6% (inactive)
O=C(OC(=Nc1ccccc1)N(c1ccccc1)c1ccccc1)c1ccccc1	5% (inactive)	21% (inactive)	17.8% (inactive) and -2.05% (inactive)
CCN(CC)CCNc1n[n+]([O-])c2cc([N+](=O)[O-])ccc2[n+]1[O-]	32% (inactive)	63% (inactive)	48% (inactive) and 41% (inactive)
Oc1ccc(Cc2ccccc2)cc1	-5% (inactive)	-12% (inactive)	-18.6% (inactive)
CCN(CC)Cc1cc2c(cc1O)CC[C@@H]1[C@@H]2CC[C@]2(C)C(=O)CC[C@@H]12	-2% (inactive)	11% (inactive)	72.5% (active) and -21.2% (inactive)
O=C(O)c1ccc2c(c1)Cc1cc([N+](=O)[O-])ccc1-2	-92% (inactive)	83% (active)	34.6% (inactive)

Source: PubChem BioAssay (NCI)
